According to the supplement of paper PMC8975748:
Where a name gives a salt, the structure may show the parent alone.

Test system: Saccharomyces cerevisiae BY4741 SeMeCo community
Test: z-score of subpopulation abundance vs DMSO median, subpopulation auxotrophic for H; higher = larger share of this subpopulation than in DMSO controls
Conditions: 10 µM; 24 h; SM minimal medium; subpopulation (auxotrophy): H
Experimental: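 Fluorescent four-plasmid SeMeCo (self-establishing metabolically cooperating S. cerevisiae BY4741 community; plasmids pH-mRuby2, pL-mWasabi, pU-eCFP, pM-TagRFP657) was grown 24 h in minimal SM medium with each Selleck FDA-approved drug at 10 µM in 384-well plates. Cells were fixed and imaged by high-content confocal microscopy. For each auxotrophic subpopulation (and the prototroph), a z-score gives the deviation from the DMSO vehicle-control population median.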

| SMILES | z-score of subpopulation abundance |
| --- | --- |
| C#C[C@]1(OC(C)=O)CC[C@H]2[C@@H]3CCC4=C[C@@H](OC(C)=O)CC[C@@H]4[C@H]3CC[C@@]21C [Ethynodiol diacetate] | -0.43 |
| C[N+]1(C)[C@@H]2C[C@@H](OC(=O)C(O)(c3cccs3)c3cccs3)C[C@H]1[C@@H]1O[C@@H]12 [Tiotropium Bromide hydrate] | -0.8 |
| c1cnc2cc3c(cc2n1)[C@@H]1CNC[C@H]3C1 [Varenicline Tartrate] | 0.28 |
| Nc1ccc(C(=O)O)c(O)c1 [4-Aminosalicylic acid] | -0.01 |
| CCCCCCCCN=C(N)NC(N)=NCc1ccc(Cl)c(Cl)c1 [Olanexidine Hydrochloride semihydrate] | 4.73 |
| CO[C@@]1(NC(=O)C(C(=O)O)c2ccc(O)cc2)C(=O)N2C(C(=O)O)=C(CSc3nnnn3C)CO[C@@H]21 (stereo not given in full) [Latamoxef sodium] | 0.8 |
| CC(=O)NS(=O)(=O)c1ccc(N)cc1 [Sulfacetamide Sodium] | 0.92 |
| CN(C)CCCN1c2ccccc2Sc2ccccc21 [Promazine hydrochloride] | -0.82 |
| COc1cc(N)c(Cl)cc1C(=O)NC1CCN(CCCOc2ccc(F)cc2)CC1OC (stereo not given) [Cisapride] | -0.08 |
| COC(=O)C1=C(C)NC(C)=C(C(=O)OCCN2CCN(C(c3ccccc3)c3ccccc3)CC2)C1c1cccc([N+](=O)[O-])c1 (stereo not given) [Manidipine 2HCl] | 1.78 |
| CN1CCN(c2c(F)cc3c(=O)c(C(=O)O)cn4c3c2OCN4C)CC1 [Marbofloxacin] | -1.41 |
| Clc1ccc(COC(Cn2ccnc2)c2ccc(Cl)cc2Cl)c(Cl)c1 (stereo not given) [Miconazole] | 27.8 |
| CC[C@H](Nc1ncnc2[nH]cnc12)c1nc2cccc(F)c2c(=O)n1-c1ccccc1 [Idelalisib (CAL-101, GS-1101)] | 0.31 |
| COc1cc(/C=C/C(=O)N2CCN(CC(=O)N3CCCC3)CC2)cc(OC)c1OC [Cinepazide maleate] | -0.51 |
| CCC(C)(C)c1ccc(CC(C)CN2C[C@@H](C)O[C@@H](C)C2)cc1 (stereo not given in full) [Amorolfine HCl] | 8.59 |
| Nc1ccc(S(=O)(=O)c2ccc(N)cc2)cc1 [Dapson] | 0.61 |
| CN1CC(=O)N2[C@H](c3ccc4c(c3)OCO4)c3[nH]c4ccccc4c3C[C@@H]2C1=O [Tadalafil] | 0.35 |
| Nc1ccc(S(=O)(=O)Nc2ccccn2)cc1 [Sulfapyridine] | -0.9 |
| C=CCCCCCCCCC(=O)[O-].C=CCCCCCCCCC(=O)[O-].[Zn+2] [Zinc Undecylenate] | -1.44 |
| O=c1ccn(C2CC(O)C(CO)O2)c(=O)[nH]1 (stereo not given) [2-deoxyuridine] | 0.07 |

| SMILES | z-score of subpopulation abundance |
| --- | --- |
| N[C@@H]1CONC1=O [D-Cycloserine] | 1.3 |
| CN1[C@@H]2CC[C@H]1C[C@@H](OC(=O)c1c[nH]c3ccccc13)C2 [Tropisetron] | 0.66 |
| COC(=O)C1=C(C#N)NC(C)=C(C(=O)OC(C)C)C1c1cccc([N+](=O)[O-])c1 (stereo not given) [Nilvadipine] | 1.45 |
| CN(CCOc1ccc(NS(C)(=O)=O)cc1)CCc1ccc(NS(C)(=O)=O)cc1 [Dofetilide] | -0.68 |
| CC(=O)[O-].[K+] [Potassium acetate] | -0.01 |
| CC1CCc2cc(F)cc3c(=O)c(C(=O)O)cn1c23 (stereo not given) [Flumequine] | -1 |
| CCCCN1CCCC[C@H]1C(=O)Nc1c(C)cccc1C [Levobupivacaine HCl] | -0.68 |
| CO/N=C(\C(=O)N[C@@H]1C(=O)N2C(C(=O)O)=C(COC(C)=O)CS[C@H]12)c1csc(N)n1 [Cefotaxime sodium] | -0.66 |
| C#CCN[C@@H]1CCc2ccccc21 [Rasagiline Mesylate] | 0.22 |
| Cc1cccc(Nc2ccccc2C(=O)O)c1C [Mefenamic Acid] | -0.41 |
| CCCCC(F)(F)[C@@]1(O)CC[C@H]2[C@@H](CC(=O)[C@@H]2CCCCCCC(=O)O)O1 [Lubiprostone] | -0.12 |
| NC12CC3CC(CC(C3)C1)C2 [Amantadine HCl] | -0.11 |
| Cc1noc(NS(=O)(=O)c2ccc(N)cc2)c1C [Sulfisoxazole] | -0.4 |
| O=C(O)c1cccnc1Nc1cccc(C(F)(F)F)c1 [Niflumic acid] | -0.77 |
| CC/C=C(\C(=O)N[C@@H]1C(=O)N2C(C(=O)OCOC(=O)C(C)(C)C)=C(COC(N)=O)CS[C@H]12)c1csc(N)n1 [Cefcapene Pivoxil Hydrochloride] | 1.15 |
| c1ccc(-c2ccc(C(c3ccccc3)n3ccnc3)cc2)cc1 (stereo not given) [Bifonazole] | 1.08 |
| C#C[C@]1(O)CC[C@H]2[C@@H]3CCC4=CCCC[C@@H]4[C@H]3C(=C)C[C@@]21CC [Desogestrel] | 0.78 |
| Oc1ccc(C2CNCCc3c2cc(O)c(O)c3Cl)cc1 (stereo not given) [Fenoldopam mesylate] | 0.06 |
| O=C(Nc1cccc(C2=NCCN2)c1)Nc1cccc(C2=NCCN2)c1 [Imidocarb dipropionate] | -0.78 |
| CN1CC2c3ccccc3Oc3ccc(Cl)cc3C2C1 (stereo not given) [Asenapine maleate] | -0.64 |
